Values joined by “and” are separate entries in the source; they are usually repeats but may differ in a detail not shown here. Equal values may be shown once. Results filed as inconclusive are left out. Where a structure was tested more than once in an assay, its records may differ in their call. Active and inactive are the calls of the source. Unless noted, calls come from the whole dose curve; as a rule, active = well fitted curve in the direction sought with a large enough effect in the repeat runs; inconclusive = weak or mixed curves; inactive = no such curve, though single readings can be large; an effect the other way counts as inactive or inconclusive.

A short description of assay [1]: qHTS assay to identify small molecule agonists of the vitamin D receptor (VDR) signaling pathway - cell viability counter screen (AID 743224). Note: nearly all actives have a fitted effect of over 50% in size. Note: potency is the fitted concentration of half-maximal effect. A digest of the protocol:
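Counter screen run in the same wells as the VDR-bla reporter assay: CellTiter-Glo luminescence, 30 min at room temperature, after 16 h compound treatment at 37C of cells pre-plated for 4 h.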

Assay [2] can be described thus: qHTS assay to identify small molecule agonists of the endoplasmic reticulum stress response signaling pathway (AID 1159516; active = well fitted activation curve with a large enough effect in the signal ratio in the repeat runs, not every such curve was filed as active; the % refers to the signal ratio). Summed up:
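Ratiometric FRET readout (405 nm excitation; 460 and 530 nm emission) of a beta-lactamase gene driven by the ER stress response element, after 2 hr substrate loading. HeLa ESRE-bla cells were seeded overnight and treated with compounds for only 5 hr at 37 C.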

Assay [3] can be described thus: qHTS assay to identify small molecule agonists of the endoplasmic reticulum stress response signaling pathway - cell viability counter screen (AID 1159517; calls by dose curve; note: series mostly up to about 61 µM; nearly all actives have a fitted effect of over 50% in size). Summed up: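 Cytotoxicity of test compounds toward ESRE-bla HeLa cells was assessed after 5 hr exposure. The luminescent CellTiter-Glo signal was measured 30 min after reagent addition.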
Assay [4] is described as follows: qHTS assay to identify small molecule antagonists of the retinoid-related orphan receptor gamma (ROR-gamma) signaling pathway - cell viability counter screen (AID 1159520). Note: nearly all actives have a fitted effect of over 50% in size. Note: potency is the fitted concentration of half-maximal effect. A digest of the protocol:
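Tet-on ROR gamma CHO cells (1,000/well) were plated 4 hr, given compounds in DMSO for 2 hr at 37 C, then induced with 1 uM final doxycycline for 16 hr. Viability was read as ATP by CellTiter-Glo luminescence after 30 min.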

The target of assay [5] is Nuclear receptor ROR-gamma (Homo sapiens) (UniProt P51449). Briefly: qHTS assay to identify small molecule antagonists of the retinoid-related orphan receptor gamma (ROR-gamma) signaling pathway (AID 1159521; note: nearly all actives have a fitted effect of over 50% in size; note: potency is the fitted concentration of half-maximal effect). A digest of the protocol:
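CHO cells expressing RORγ under a TET-on promoter, luciferase under RORE control. Dox 1 uM final, 16 h; compounds added 2 h prior. Luminescence decrease measured.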

Assay [6] in a line: qHTS assay to identify small molecule agonists of the AP-1 signaling pathway - cell viability counter screen (AID 1159525; calls by dose curve; note: nearly all actives have a fitted effect of over 55% in size; note: potency is the fitted concentration of half-maximal effect). A digest of the protocol: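 Each titration point was normalised to DMSO and tetra n-octyl ammonium bromide controls. The read was Cell Titer Glo luminescence after 30 min at RT, following 5 h compound exposure of ME-180 AP-1-bla cells at 37 °C.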
A short description of assay [7]: qHTS assay to identify small molecule agonists of the AP-1 signaling pathway (AID 1159526; calls by dose curve).
A short description of assay [8]: qHTS assay to identify small molecule agonists of the RXR signaling pathway - cell viability counter screen (AID 1159529). Note: nearly all actives have a fitted effect of over 50% in size. Note: potency is the fitted concentration of half-maximal effect. Summed up: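 Same-well viability check after the LiveBLAzer FRET read: CellTiter-Glo added, luminescence measured after 30 min at room temperature. Reporter HEK 293T cells had been treated with compounds for 16 hr following a 5 hr preincubation.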

A short description of assay [9]: qHTS assay to identify small molecule antagonists of the estrogen related receptor (ERR) signaling pathway from Tox21 library - cell viability counter screen (AID 1224834). Note: nearly all actives have a fitted effect of over 30% in size. Note: potency is the fitted concentration of half-maximal effect. A digest of the protocol: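 CellTiter-Fluor fluorescence, read after 30 min at 37 C, measures viability of ERR cells. Cells plated at 2,000/well and incubated 6 h before pin-tool compound addition, then exposed 17.5 hours at 37 C.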

The target of assay [10] is Luciferin 4-monooxygenase (Photinus pyralis) (UniProt P08659). Briefly: qHTS assay to identify small molecule inhibitors of firefly luciferase (AID 1224835). Note: nearly all actives have a fitted effect of over 25% in size. Note: potency is the fitted concentration of half-maximal effect. Summed up: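 Quantitative HTS format; KM concentrations of both substrates. Purified P. pyralis FLuc activity quantified from luminescence images.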
Sequence of Luciferin 4-monooxygenase (Photinus pyralis) (P08659 whole entry, looked up): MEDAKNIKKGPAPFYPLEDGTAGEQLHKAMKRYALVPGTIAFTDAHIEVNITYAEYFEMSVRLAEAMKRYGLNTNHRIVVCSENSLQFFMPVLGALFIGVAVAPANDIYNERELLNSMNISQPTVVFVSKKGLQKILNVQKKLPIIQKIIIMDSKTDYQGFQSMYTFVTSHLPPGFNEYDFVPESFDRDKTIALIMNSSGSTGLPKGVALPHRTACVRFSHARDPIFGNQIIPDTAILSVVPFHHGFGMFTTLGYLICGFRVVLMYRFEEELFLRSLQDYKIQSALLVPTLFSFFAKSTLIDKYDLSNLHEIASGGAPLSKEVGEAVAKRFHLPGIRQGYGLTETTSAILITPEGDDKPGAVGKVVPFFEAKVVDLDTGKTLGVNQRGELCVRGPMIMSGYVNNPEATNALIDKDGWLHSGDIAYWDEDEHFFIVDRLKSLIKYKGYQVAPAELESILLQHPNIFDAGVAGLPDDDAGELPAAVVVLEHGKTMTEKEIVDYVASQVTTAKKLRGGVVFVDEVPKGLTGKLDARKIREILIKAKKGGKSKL
Assay [11] is described as follows: qHTS assay to identify small molecule antagonists of the vitamin D receptor (VDR) signaling pathway - cell viability counter screen (AID 743225). Note: nearly all actives have a fitted effect of over 50% in size. Summed up:
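Luminescent cell viability (CellTiter-Glo) in VDR-bla HEK 293T cells after 16 h compound exposure at 37C in the presence of 3 nM final 1-alpha,25-dihydroxy vitamin D3.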

The target of assay [12] is Retinoic acid receptor RXR-alpha (Homo sapiens) (UniProt P19793). Briefly: qHTS assay to identify small molecule agonists of the RXR signaling pathway (AID 1159527; calls by dose curve; note: nearly all actives have a fitted effect of over 35% in size). A digest of the protocol:
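Beta-lactamase reporter assay, agonist format. Engineered HEK 293T line, charcoal-stripped FBS at 2%, overnight (16 hr) exposure, fluorescence at 460 and 530 nm after 405 nm excitation.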

A short description of assay [13]: qHTS assay to identify small molecule antagonists of the retinoid acid receptor (RAR) signaling pathway - cell viability counter screen (AID 1159551). Note: nearly all actives have a fitted effect of over 35% in size. Summed up:
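Cytotoxicity counter screen: ATP content quantified by CellTiter-Glo luminescence in C3RL4 cells treated 6 hr at 37 C with compound and retinol (1 uM final). Cells plated at 1,000/well and cultured overnight before dosing.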

Assay [14] is described as follows: qHTS assay to identify small molecule antagonists of the retinoic acid receptor (RAR) signaling pathway (AID 1159552; note: nearly all actives have a fitted effect of over 50% in size; note: potency is the fitted concentration of half-maximal effect). A digest of the protocol:
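Readout: luciferase luminescence, 30 min post-reagent at RT. Setup: C3RL4 RARE reporter cells, compounds plus retinol 1 uM final, 6 hr incubation at 37 C and 5% CO2.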

A short description of assay [15]: qHTS assay to identify small molecule agonists of the retinoic acid receptor (RAR) signaling pathway (AID 1159553). Note: potency is the fitted concentration of half-maximal effect. Summed up:
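Luminescence was measured 30 min after luciferase reagent addition at room temperature. Before that, C3RL4 reporter cells (1,000 per well, plated overnight) were treated with compound for 6 hr at 37 C and 5% CO2.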

Assay [16] in a line: qHTS assay to identify small molecule agonists of the estrogen related receptor (ERR) signaling pathway (AID 1224820). A digest of the protocol:
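Luminescence readout (One-Glo, 30 min RT) from NTP-supplied ERR cell line exposed to compounds for 18 h at 37 C. Cells seeded 2,000 per well and pre-incubated 6 h before pin-tool compound transfer.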

Assay [17] in a line: qHTS assay to identify small molecule agonists of the estrogen related receptor signaling pathway with the pleiotropic PPARgamma coactivator (PGC) (AID 1224823). Summed up:
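Luminescence readout (One-Glo, 30 min RT) from PGC/ERR cell line treated 18 h at 37 C with pin-tool-delivered DMSO compound solutions; cells plated 6 h before dosing. Quantitative HTS format.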

Assay [18] is described as follows: qHTS assay to identify small molecule agonists of the NFkB signaling pathway - cell viability counter screen (AID 1159515; calls by dose curve; note: series mostly up to about 61 µM; nearly all actives have a fitted effect of over 55% in size). Summed up: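 Read by CellTiter-Glo luminescence (30 min, room temperature) in the wells also used for the beta-lactamase FRET read. ME-180 NFkB-bla cells at 2,000 per well were plated overnight, then exposed to compound for 5 hr at 37 C.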

Sequence of Retinoic acid receptor RXR-alpha (Homo sapiens) (P19793 whole entry, looked up): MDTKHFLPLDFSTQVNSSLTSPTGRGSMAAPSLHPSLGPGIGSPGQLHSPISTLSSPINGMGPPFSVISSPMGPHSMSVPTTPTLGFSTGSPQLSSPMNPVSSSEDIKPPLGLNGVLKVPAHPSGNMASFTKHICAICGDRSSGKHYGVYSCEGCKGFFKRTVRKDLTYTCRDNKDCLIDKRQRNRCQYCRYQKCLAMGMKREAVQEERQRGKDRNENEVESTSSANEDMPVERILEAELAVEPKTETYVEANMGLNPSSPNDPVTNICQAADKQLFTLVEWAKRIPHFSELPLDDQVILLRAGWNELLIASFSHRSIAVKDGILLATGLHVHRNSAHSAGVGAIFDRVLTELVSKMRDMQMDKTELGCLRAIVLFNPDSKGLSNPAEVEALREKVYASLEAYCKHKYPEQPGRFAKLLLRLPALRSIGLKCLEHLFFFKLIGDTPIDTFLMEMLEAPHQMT

Consider `CC[C@H](c1ccc(O)cc1)[C@@H](CC)c1ccc(O)cc1`, for which the Potency result in assay [1], in [3], in assay [4], in [7] and in assay [10] was “inactive” throughout. The compound was called inactive in [2]. Also, the Potency in assay [5] was 54.5 µM (active) and inactive; in [6], 54.9 µM (active) and inactive; in assay [8] it was 49 µM (active); in assay [9], 27.3 µM (active).
Take `CC(=O)OCC(C)OC(C)=O` (stereo not drawn): the Potency result in [1], in assay [11], in assay [3], in [4], in assay [5] and in assay [6] was “inactive” throughout. Also, the Potency result in [7], in assay [12], in assay [8], in assay [13], in assay [14] and in [9] was “inactive” in each case. The Potency result in [10] was “inactive”. Further, the compound was called inactive in [2].
On to `CCCCCCCCCCC=O`, for which the Potency result in assay [1], in assay [11], in assay [4], in assay [5], in assay [6] and in assay [7] was “inactive” throughout. Also, the Potency entry in assay [12], in assay [8], in [13], in assay [14], in assay [15] and in [9] was “inactive” in each case. For the same compound, the Potency result in assay [10] is “inactive”. In addition, in assay [2], the call was inactive.
For the compound `CCC(N)(CO)CO`, the Potency entry in assay [1], in assay [11], in assay [3], in assay [4], in [5] and in assay [6] was “inactive” each time. Besides, the Potency result in assay [7], in assay [12], in [8], in [13], in assay [14] and in assay [15] was “inactive” in each case. For the same compound, the Potency result in assay [9] and in assay [10] was “inactive” in each case. Moreover, in assay [2], the call was inactive.
Regarding `CCCC1O[C@@H]2C[C@H]3[C@@H]4CCC5=CC(=O)C=C[C@]5(C)[C@H]4[C@@H](O)C[C@]3(C)[C@]2(C(=O)CO)O1` (stereo partly drawn), the Potency entry in assay [1], in [11], in assay [3], in assay [4], in [6] and in [8] was “inactive” throughout. Further, the Potency result in assay [13], in [15] and in assay [10] was “inactive” in each case. Also, the call in [2], in [16] and in assay [17] was inactive. The Potency in [5] and in assay [14] was 48.6 µM (active) each time.
Turning to `C/C=C1/C(=O)C[C@H]2[C@@H]3CCC4=CC(=O)CC[C@]4(C)[C@H]3CC[C@]12C`, the Potency result in [1], in assay [11], in assay [18], in assay [6], in assay [7] and in assay [8] was “inactive” in each case. The Potency result in [13] and in [10] was “inactive” throughout. The Potency in assay [9] was 60.9 µM (active).
Take `C[n+]1ccn(Cc2ccccc2)c1`: the Potency entry in assay [11], in assay [3], in assay [4], in assay [5], in [6] and in [7] was “inactive” in each case. Besides, the Potency entry in [12], in assay [8], in assay [13], in assay [14], in assay [15] and in assay [9] was “inactive” each time. Further, the call in assay [2] was inactive.
Consider `c1ccc(CSCc2ccccc2)cc1`, for which the Potency entry in assay [1], in [11], in assay [3], in assay [4], in assay [5] and in assay [6] was “inactive” each time. The Potency entry in assay [7], in assay [12], in assay [8], in assay [13], in assay [14] and in [9] was “inactive” in each case. In assay [2], the compound was classed as inactive.
On to `COC(=O)C1=C(C)NC(C)=C(C(=O)OCC(C)C)C1c1ccccc1[N+](=O)[O-]` (stereo not drawn), for which the Potency in [1] was 27.5 µM (active); in assay [4] it was 43.3 µM (active) and inactive; in assay [6] it was 24.5 µM (active) and inactive; in assay [8], 49 µM (active) and inactive; in [14], 48.6 µM (active); in assay [9], 21.7 µM (active) and 29.8 µM (active). In addition, the Potency entry in assay [11], in assay [3], in assay [7], in [13], in assay [15] and in assay [10] was “inactive” each time. For the same compound, the compound was called inactive in [2].
Regarding `CCCCCCOC(=O)c1ccc(O)cc1`, in assay [2], the call was inactive. Moreover, the Potency entry in assay [4], in [5], in [12], in [13] and in assay [14] was “inactive” in each case. Further, the Potency in assay [15] is 4.33 µM (active) and 1.93 µM (active); in assay [10] it was 31.8 µM (active) and 28.3 µM (active).
In the case of `COc1cccc(N)c1`, the result in assay [2] was inactive. Further, the Potency result in assay [3], in assay [4], in assay [5], in assay [6], in assay [7] and in assay [12] was “inactive” throughout. The Potency entry in assay [8], in assay [13] and in [14] was “inactive” each time.

(Values after PubChem BioAssay (Tox21).)
